# Assay results taken from PubChem BioAssay (NCATS).
# Records with an inconclusive call do not appear. A call without a number means that no potency is given here. More than one record can exist for a structure, and the calls need not agree. A number with no mark means an inactive call. Active and inactive are the calls of the source. Unless noted, calls come from the whole dose curve; as a rule, active = well fitted curve in the direction sought with a large enough effect; inconclusive = small, poorly fitted or top-dose-only effect, or another doubt; inactive = no such curve, though single readings can be large; an effect the other way counts as inactive or inconclusive.
# Legend:
# [1] = P-glycoprotein substrates identified in KB-8-5-11 adenocarcinoma cell line, qHTS therapeutic library screen (AID 1346987); note: nearly all actives have a fitted effect of over 65% in size; note: potency is the fitted concentration of half-maximal effect
# Procedure, shortened: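 Steps: plate 500 KB-8-5-11 cells/well in DMEM + 10% FCS (colchicine removed); pin compounds in dose-response; incubate 72 h, 37 degree C, 5% CO2; add CellTiter-Glo, 5 min; read luminescence.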
# [2] = target: Glutathione peroxidase 1 (Homo sapiens) (UniProt P07203); experiment: Primary qHTS Assay for Inhibitors of Recombinant Selenoprotein Glutathione Peroxidase 1 (GPX1) (AID 1845191); note: nearly all actives have a fitted effect of over 65% in size
# Procedure, shortened: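 10 nM GPX1 + cpd, 30 min RT; start w/ 1 mM GSH, 0.5 mM cumene hydroperoxide, 0.5 mM NADPH, 100 nM GR, 0.01% BSA; buffer 50 mM Tris-HCl pH 7.5, 2 mM EDTA, 150 mM NaCl; Fl 340/450, 0 & 15 min.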
# [3] = Primary qHTS for inhibitors of nuclear receptor binding SET domain protein 2 (NSD2) in an isogenic RCH-ACV NSD2 p.E1099K mutant (9B) (AID 1645876); note: nearly all actives have a fitted effect of over 70% in size; note: potency is the fitted concentration of half-maximal effect
# [4] = Primary qHTS for inhibitors of nuclear receptor binding SET domain protein 2 (NSD2) in an RCH-ACV wild type WT cells (2C) (AID 1645877); note: potency is the fitted concentration of half-maximal effect; nearly all actives have a fitted effect of over 70% in size
# [5] = qHTS for Inhibitors of Plasmodium falciparum (DD2) proliferation (AID 504314); note: potency is the fitted concentration of half-maximal effect;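 for activity, negative = inhibition: parasite DNA measured by SYBR Green fluorescence after red cell lysis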
# Procedure, shortened: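 Quantitative HTS growth inhibition: SYBR Green I binding to parasite DNA after 72 h drug exposure of infected erythrocytes (0.3% parasitemia, 2.5% hematocrit). Signals normalized per plate to inhibitor and vehicle wells.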
# [6] = qHTS for Inhibitors of Plasmodium falciparum (GB4) proliferation (AID 504315); note: nearly all actives have a fitted effect of over 50% in size; note: potency is the fitted concentration of half-maximal effect
# Procedure, shortened: (§1)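 Erythrocytes infected with P. falciparum line (0.3% parasitemia, 2.5% hematocrit final) incubated with compounds 72 h at 37 °C, 5% CO2; SYBR Green lysis buffer added, fluorescence read next day. Normalized to 0.29 uM artemisinin and DMSO.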
# [7] = qHTS for Inhibitors of Plasmodium falciparum (7G8) proliferation (AID 504316); note: nearly all actives have a fitted effect of over 65% in size; note: potency is the fitted concentration of half-maximal effect; for activity change, negative = inhibition: series mostly up to about 6.7 µM
# Procedure, shortened: as §1
# [8] = target: Atrial natriuretic peptide receptor 1 (Homo sapiens) (UniProt P16066); experiment: Natriuretic polypeptide receptor (hNpr1) antagonism - Pilot CMLD screen (AID 1347052; calls by dose curve;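 note: HEK293 cells with hNpr1 stimulated by hNppA peptide at 0.1 nM; cGMP level read as GloSensor luciferase luminescence after agonist stimulation; series mostly up to about 9.2 µM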)
# [9] = qHTS for Inhibitors of Plasmodium falciparum (CP250) proliferation (AID 504320)
# Procedure, shortened: as §1
# [10] = target: Rap guanine nucleotide exchange factor 3 (Homo sapiens) (UniProt O95398); experiment: Confirmatory qHTS for agonist of cAMP-regulated guanine nucleotide exchange factor 3 (EPAC1) (AID 1645881);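 note: EPAC1 catalysed release of BODIPY-GDP from Rap1B seen as fluorescence loss; nearly all actives have a fitted effect of over 75% in size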
# [11] = target: Rap guanine nucleotide exchange factor 4 (Homo sapiens) (UniProt Q8WZA2); experiment: Confirmatory qHTS for agonist of cAMP-regulated guanine nucleotide exchange factor 4 (EPAC2) (AID 1645884);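 note: nucleotide exchange releases bodipy-GDP from Rap1 and this lowers its fluorescence; nearly all actives have a fitted effect of over 65% in size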
# [12] = target: Rap guanine nucleotide exchange factor 4 (Homo sapiens) (UniProt Q8WZA2); experiment: Confirmatory qHTS for antagonist of cAMP-regulated guanine nucleotide exchange factor 4 (EPAC2) (AID 1645885); note: nearly all actives have a fitted effect of over 25% in size
# [13] = target: Rap guanine nucleotide exchange factor 3 (Homo sapiens) (UniProt O95398); experiment: Counterscreen qHTS for antagonist of cAMP-regulated guanine nucleotide exchange factor 3 (EPAC1) (AID 1645888);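 note: fluorescence loss as bound BODIPY-GDP is released from Rap1B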
# Procedure, shortened: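 Rap1B-BODIPY-GDP 250 nM + GDP 50 uM; cpds 7-pt, final 9.74 nM–152 uM (activator mode) or from 7.32 nM upwards (inhibitor mode); RT; FI 480/540 nm at 5 and 30 min, then ± cAMP, reread.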
# [14] = qHTS for Inhibitors of Plasmodium falciparum (HB3) proliferation (AID 504318); note: potency is the fitted concentration of half-maximal effect; nearly all actives have a fitted effect of over 60% in size
# Procedure, shortened: as §1
# Sequence of Atrial natriuretic peptide receptor 1 (Homo sapiens) (P16066 whole entry, looked up): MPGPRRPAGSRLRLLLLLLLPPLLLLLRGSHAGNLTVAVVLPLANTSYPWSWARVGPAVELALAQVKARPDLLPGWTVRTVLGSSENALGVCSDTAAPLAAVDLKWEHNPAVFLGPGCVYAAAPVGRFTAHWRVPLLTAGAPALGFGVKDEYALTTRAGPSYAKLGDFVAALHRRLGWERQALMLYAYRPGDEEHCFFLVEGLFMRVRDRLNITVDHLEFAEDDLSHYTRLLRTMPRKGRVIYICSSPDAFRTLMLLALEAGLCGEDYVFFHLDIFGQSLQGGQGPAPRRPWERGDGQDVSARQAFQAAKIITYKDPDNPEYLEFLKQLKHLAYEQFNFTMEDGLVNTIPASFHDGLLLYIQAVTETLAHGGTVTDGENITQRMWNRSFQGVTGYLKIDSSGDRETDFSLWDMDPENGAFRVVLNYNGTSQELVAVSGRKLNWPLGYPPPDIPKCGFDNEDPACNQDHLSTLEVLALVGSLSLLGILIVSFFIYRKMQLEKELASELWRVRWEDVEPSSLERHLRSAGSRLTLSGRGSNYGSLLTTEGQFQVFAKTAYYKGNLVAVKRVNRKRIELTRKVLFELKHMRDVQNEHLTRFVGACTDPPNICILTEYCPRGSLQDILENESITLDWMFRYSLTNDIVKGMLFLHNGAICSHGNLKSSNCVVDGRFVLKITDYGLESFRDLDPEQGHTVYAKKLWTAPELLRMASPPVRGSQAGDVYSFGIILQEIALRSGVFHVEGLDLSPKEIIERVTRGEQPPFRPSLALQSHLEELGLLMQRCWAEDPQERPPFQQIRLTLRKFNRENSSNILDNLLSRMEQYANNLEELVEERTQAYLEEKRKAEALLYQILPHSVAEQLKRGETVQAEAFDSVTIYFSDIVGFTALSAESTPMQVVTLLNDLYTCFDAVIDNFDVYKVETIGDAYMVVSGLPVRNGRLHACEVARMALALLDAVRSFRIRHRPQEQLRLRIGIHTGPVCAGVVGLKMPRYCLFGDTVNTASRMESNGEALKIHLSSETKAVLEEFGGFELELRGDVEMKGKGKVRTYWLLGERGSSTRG
# Sequence of Glutathione peroxidase 1 (Homo sapiens) (P07203 whole entry, looked up): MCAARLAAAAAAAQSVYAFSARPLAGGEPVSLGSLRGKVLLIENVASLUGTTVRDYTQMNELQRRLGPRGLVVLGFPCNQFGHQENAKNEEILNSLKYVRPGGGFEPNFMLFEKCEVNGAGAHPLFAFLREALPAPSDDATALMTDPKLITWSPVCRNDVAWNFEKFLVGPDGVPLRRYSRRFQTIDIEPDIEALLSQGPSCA
# Sequence of Rap guanine nucleotide exchange factor 4 (Homo sapiens) (Q8WZA2 whole entry, looked up): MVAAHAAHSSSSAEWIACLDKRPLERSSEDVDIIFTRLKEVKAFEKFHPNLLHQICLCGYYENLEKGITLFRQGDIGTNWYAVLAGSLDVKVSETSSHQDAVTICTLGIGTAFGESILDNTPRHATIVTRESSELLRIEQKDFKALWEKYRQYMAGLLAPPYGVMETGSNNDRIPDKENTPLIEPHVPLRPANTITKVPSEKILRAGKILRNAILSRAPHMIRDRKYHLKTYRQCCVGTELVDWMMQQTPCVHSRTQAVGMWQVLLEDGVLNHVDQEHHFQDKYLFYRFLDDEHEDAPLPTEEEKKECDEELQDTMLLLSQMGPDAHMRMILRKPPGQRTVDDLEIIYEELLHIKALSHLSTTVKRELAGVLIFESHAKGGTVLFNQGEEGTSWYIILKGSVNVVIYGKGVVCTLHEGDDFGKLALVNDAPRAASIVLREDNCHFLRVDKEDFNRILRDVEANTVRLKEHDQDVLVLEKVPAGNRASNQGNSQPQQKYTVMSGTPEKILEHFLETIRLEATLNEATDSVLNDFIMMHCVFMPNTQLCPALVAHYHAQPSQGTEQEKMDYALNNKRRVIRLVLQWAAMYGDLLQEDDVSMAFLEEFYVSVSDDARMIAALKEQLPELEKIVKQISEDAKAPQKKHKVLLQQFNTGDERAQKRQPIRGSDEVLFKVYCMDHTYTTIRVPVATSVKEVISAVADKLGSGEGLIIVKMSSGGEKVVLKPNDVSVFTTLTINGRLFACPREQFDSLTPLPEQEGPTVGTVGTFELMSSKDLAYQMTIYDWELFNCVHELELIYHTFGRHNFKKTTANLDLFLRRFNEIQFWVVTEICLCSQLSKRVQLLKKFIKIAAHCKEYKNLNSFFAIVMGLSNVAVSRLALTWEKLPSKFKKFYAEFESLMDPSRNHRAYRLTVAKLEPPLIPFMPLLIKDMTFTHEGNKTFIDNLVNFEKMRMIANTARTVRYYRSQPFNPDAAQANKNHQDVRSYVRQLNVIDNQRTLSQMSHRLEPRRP
# Sequence of Rap guanine nucleotide exchange factor 3 (Homo sapiens) (O95398 whole entry, looked up): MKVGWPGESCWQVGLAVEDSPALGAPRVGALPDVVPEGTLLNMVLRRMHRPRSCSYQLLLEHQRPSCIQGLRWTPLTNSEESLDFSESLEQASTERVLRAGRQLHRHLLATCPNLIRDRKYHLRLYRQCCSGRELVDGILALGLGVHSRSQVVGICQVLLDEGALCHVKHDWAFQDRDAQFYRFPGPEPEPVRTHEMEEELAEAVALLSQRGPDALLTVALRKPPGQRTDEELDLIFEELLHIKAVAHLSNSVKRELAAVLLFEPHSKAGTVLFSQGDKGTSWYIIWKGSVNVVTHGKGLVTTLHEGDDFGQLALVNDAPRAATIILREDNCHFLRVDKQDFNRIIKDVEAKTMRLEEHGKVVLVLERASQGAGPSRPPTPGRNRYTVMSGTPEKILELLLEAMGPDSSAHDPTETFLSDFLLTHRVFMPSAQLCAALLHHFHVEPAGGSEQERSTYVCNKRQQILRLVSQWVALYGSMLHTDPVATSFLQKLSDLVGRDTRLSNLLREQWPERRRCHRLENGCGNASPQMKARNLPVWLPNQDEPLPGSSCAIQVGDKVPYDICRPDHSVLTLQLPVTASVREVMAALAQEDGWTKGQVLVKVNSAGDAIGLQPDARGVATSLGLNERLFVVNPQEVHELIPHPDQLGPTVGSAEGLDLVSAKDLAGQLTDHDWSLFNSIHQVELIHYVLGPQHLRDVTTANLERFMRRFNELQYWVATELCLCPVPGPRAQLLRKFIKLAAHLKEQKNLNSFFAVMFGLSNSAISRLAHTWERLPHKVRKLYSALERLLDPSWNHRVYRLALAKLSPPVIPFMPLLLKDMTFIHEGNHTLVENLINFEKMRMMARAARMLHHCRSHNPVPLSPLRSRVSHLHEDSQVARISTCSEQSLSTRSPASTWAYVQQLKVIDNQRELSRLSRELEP
compound,measurement,setting,value
CCCCCCCCCCC(O)C1C=CC2C(=O)N(c3ccccc3)C(=O)C2N1Nc1ccc([N+](=O)[O-])cc1 (stereo not drawn),Potency,[1],inactive
same,Potency,[2],inactive
CCOc1cccc2c1OC(c1ccc(F)cc1)C([N+](=O)[O-])=C2 (stereo not drawn),Potency,[1],11600 nM (active)
same,Potency,[3],5800 nM (active)
same,Potency,[4],5800 nM (active)
same,Potency,[2],inactive
O=c1cc(-c2ccc(O)cc2)oc2cc(OC3OC(CO)C(O)C(O)C3O)c(C3OC(CO)C(O)C(O)C3O)c(O)c12 (stereo not drawn),Potency,[1],inactive
same,Potency,[3],inactive
same,Potency,[2],inactive
CCN(CC)CCNC(=O)c1c(C)[nH]c(/C=C2\C(=O)Nc3ccc(Cl)cc32)c1C,Potency,[1],18400 nM (active)
same,Potency,[3],2590 nM (active)
same,Potency,[4],2910 nM (active)
same,Potency,[2],inactive
CCCC[C@]12Cc3cc(C#N)ccc3[C@H](O1)c1c(c3cc(F)ccc3oc1=O)O2,Potency,[5],inactive
same,Potency,[6],inactive
same,Potency,[7],inactive
same,Potency,[8],inactive
CCCCC1=CC2=CC(=O)C(C)(OC(=O)CCc3ccccc3)C(=O)C2=CO1 (stereo not drawn),Potency,[7],inactive
same,Potency,[9],inactive
same,Potency,[8],inactive
same,outcome,[10],inactive
same,activation,[11],0% [at 17.1 µM]
same,"activity change, negative = inhibition",[12],20.8% [at 12.7 µM]
same,"activity change, negative = inhibition",[13],1.91% [at 30.8 µM]
COC(=O)C1=C(C)N(Cc2ccccc2)C(=S)NC1CCc1ccccc1 (stereo not drawn),Potency,[5],inactive
same,Potency,[6],inactive
same,Potency,[7],inactive
same,Potency,[8],inactive
CC(C)=CCN1C(=O)[C@]2(O[C@H](COc3ccccc3)CC3=CCCC32)c2c(Br)cccc21 (stereo partly drawn),Potency,[5],3780 nM (active)
same,Potency,[6],1900 nM (active)
same,Potency,[8],inactive
COC(=O)C[C@H]1c2ccccc2[C@@H]2C(=C[C@@H](C)[C@H]3C(=O)N(O)C(=O)[C@H]32)N1C(=O)OC,Potency,[5],inactive
same,Potency,[6],inactive
same,Potency,[7],inactive
same,Potency,[8],inactive
COC(=O)C1=C(C)N(Cc2ccccc2)C(=NCc2cc(OC)c(OC)c(OC)c2)NC1c1cccc(F)c1 (stereo not drawn),Potency,[5],1190 nM (active)
same,Potency,[8],inactive
C=CCN1C(=O)CC[C@@]23C1=NC(C(=O)OC)=C(C(=O)OC)[C@@H]2N(CC#CC)c1ccccc13,Potency,[5],inactive
same,Potency,[6],inactive
same,Potency,[8],inactive
C#CCN1C(=O)C2(CC(C)=C[C@@H](C)O2)c2c(Br)cccc21 (stereo partly drawn),Potency,[5],inactive
same,Potency,[6],inactive
same,Potency,[7],inactive
same,Potency,[8],inactive
Cc1ccc(C(=O)OC[C@H]2O[C@H](Cl)C[C@H]2OC(=O)c2ccc(C)cc2)cc1,Potency,[5],1690 nM (active)
same,Potency,[8],inactive
CCCCc1cc2c(cn1)=C(OC(=O)c1cccs1)C(C)(OC(=O)CC)C(=O)C=2 (stereo not drawn),Potency,[5],1890 nM (active)
same,"activity, negative = inhibition",[5],1.64% [at 1.12 µM]
same,Potency,[6],1690 nM (active)
same,Potency,[7],1690 nM (active)
same,Potency,[14],1900 nM (active)
same,Potency,[9],inactive
same,Potency,[8],inactive
